Many of the other results were omitted from the sample, so hits are more common in it than they were.
Tgondii IFNg: inhibitors of Toxoplasma gondii growth with IFN-gamma; 3.8% of 69,000 active; Toxoplasma gondii growth in IFN-gamma-treated host cells; stronger effect = lower value; activity change, negative = inhibition, % (no concentration beside the values); AID 1259416; in the data active = activity change below about -70%, passing the limit was not always enough;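 also: host cells are HeLa cells infected with Toxoplasma gondii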
* marks the source's active call; other numbers are inactive results; i = inactive; ! = not active in a repeat.

SMILES	Tgondii IFNg
Fc1ccc(N2CCCN(Cc3ccc4nonc4c3)CC2)cc1	30.1
Cc1oc(-c2ccc(OC(C)C)cc2)nc1Cn1nnc(C(=O)Nc2ccc(F)cc2F)c1C	-109.6*
CCn1c(-c2cc(NC(=O)c3ccncc3)n[nH]2)cc2ccc(OC)cc21	-92.0*
NS(=O)(=O)c1ccc(NC(=O)CSc2ncn(-c3ccccc3)n2)cc1	5.1
CN(CCCNS(=O)(=O)c1ccc2c(c1)CCC(=O)N2)c1ccccc1	70.3
COc1ccc(S(=O)(=O)Nc2ccc3c(c2)C(=O)N([C@@H](C)CO)C[C@@H](C)[C@H](CN(C)S(=O)(=O)c2ccc(Cl)cc2)OCCCC[C@@H](C)O3)cc1	-59.1
O=C(c1ccc(Br)cc1)N1CCc2c([nH]c3ccccc23)C1c1ccc(F)cc1 (stereo not given)	-94.1*
CN(CCCO)c1nc(C(C)(C)C)nc2c1cnn2C	-1.1
COCCC(=O)N1Cc2nccn2CC(COCc2cccnc2)C1 (stereo not given)	-1.7
COc1ccc(-c2noc(-c3c(O)c4cc(C)ccc4[nH]c3=O)n2)cc1OC	69.6
CCOc1ccc(-c2cnc[nH]2)cc1OCC	-47.2
c1ccc(-c2cc3n(n2)c2cc(-c4ccccc4)nn2c2cc(-c4ccccc4)nn32)cc1	-37.6
CC(C)C1CN(C(=O)N2CCOCC2)CCCN1Cc1ccc(F)cc1 (stereo not given)	8.0
COc1cccc(CNC(=O)c2cc3c(s2)CCN3C(=O)c2ccc(F)cc2)c1	-86.9*
O=C(O)c1cc(-c2ccc3c(c2)OCO3)nc2ccc(Br)cc12	8.4
CCN1CCN(c2ncnc3sc(C(=O)NCCc4c[nH]c5ccc(C)cc45)c(C)c23)CC1	-51.0
COc1cc(C(=O)NCCCCCC(=O)O)cc(OC)c1OC	5.5
CCCc1c(-c2nc(-c3ccc(C(C)(C)C)cc3)no2)cnn1-c1ccccc1	-96.8*
O=C(Cc1ccc(F)cc1)N1CCCC1c1nc2ccccc2[nH]1 (stereo not given)	-4.3
COc1ccc(C(=O)Nc2ccc3nc(C)c(C)nc3c2)cc1OCc1ccccn1	10.6
Cc1ccsc1C(=O)N1CCC2(C1)CN(c1ccccc1)C(=O)CN2C (stereo not given)	22.8
O=c1[nH]c2cc(C(F)(F)F)cc(Br)c2[nH]c1=O	-64.0
C[C@H](CO)N1C[C@H](C)[C@@H](CN(C)Cc2ccc(Cl)c(Cl)c2)OCCCC[C@H](C)Oc2ccc(NS(=O)(=O)c3cccs3)cc2C1=O	-173.0*
CCN(Cc1ccncc1)C(=O)CCNC(=O)c1ccc(F)cc1	74.9
CCC(=O)N1CCc2cc(S(=O)(=O)Nc3cccc(-c4nncn4C)c3)ccc21	-8.7
SMILES	Tgondii IFNg
Cc1nc(CCC(=O)N2CCc3c(nc(N(C)C)nc3N(C)C)C2)n[nH]1	23.8
Cc1sc(NC(=O)C(C)C)c(C(=O)N[C@@H]2C[C@@H](CO)N(C)C2)c1C	0.0
Clc1ccc(C(Cn2ccnc2)OCc2ccc(Sc3ccccc3)cc2)c(Cl)c1 (stereo not given)	-78.2*
Cc1nc2ccccn2c1CN1CCCN(c2ccc(F)cc2)CC1	-61.1
CSc1ncccc1C(=O)N(Cc1ccccn1)CC(C)C	27.2
C=CCOCC1CN(CCc2ccccc2)Cc2ccnn2C1 (stereo not given)	-15.4
CO[C@@H]1CN(C)C(=O)c2cc(NC(=O)Nc3c(C)noc3C)ccc2OC[C@H](C)NC[C@@H]1C	-75.5*
CN(CCn1cccn1)c1nc(-c2cccnc2)nc2c1cnn2C	-40.3
COc1ccc2[nH]c3c(c2c1)CCN(C(=O)c1ccc(C)cc1)C31C(=O)Nc2ccccc21 (stereo not given)	-97.2*
c1ccc(Oc2ncccc2-c2noc(C3CCOC3)n2)cc1 (stereo not given)	4.4
CCn1nc(C)c(NS(=O)(=O)c2ccc(F)c(Cl)c2)c1C(=O)OC	-44.9
CCCCC[C@H](CC(=O)NO)C(=O)N[C@H](C(=O)N1CCC[C@H]1CO)C(C)C	-77.3*
O=C(Cn1nnc2ccccc21)N1CCCC(c2ncncc2-c2ccncc2)C1 (stereo not given)	20.1
CCOc1cc(CCC(=O)N2CCc3[nH]c4c(Cl)cccc4c3C2)on1	39.6
CN(C)C1CC2(CCN(S(=O)(=O)c3cccs3)CC2)c2ccccc21 (stereo not given)	-69.4
O=C(c1ccn[nH]1)N1CCOC2(CCCN(c3cccc(F)c3)C2)C1 (stereo not given)	4.6
Cc1ccnc(CC(C)N(C)C(=O)c2cnn(Cc3ccccc3)c2)c1 (stereo not given)	-1.7
COc1cc(C(F)(F)F)cc(C(F)(F)F)c1C(=O)NCc1cccs1	-81.2*
COc1ccc(C(=O)N2CCC3(CC2)NC(=O)c2ccccc2N3C)cc1OC	-11.8
Cc1ccc(C(=O)NCCc2sc(-c3ccc(Cl)cc3)nc2C)cc1	-81.5*
CCCc1cc(C(=O)N2CCCC(c3ncc(C(=O)NCc4ccccc4)c(C)n3)C2)no1 (stereo not given)	-57.3
CN1[C@H]2CC[C@@H]1CN(C(=O)c1ccc(-n3cnnc3)cc1)CC2	2.5
CC(Nc1nc(-c2nnc(-c3ccccc3)o2)nc2ccccc12)c1ccccc1 (stereo not given)	-93.9*
CC(C)CC(NS(=O)(=O)c1ccc2[nH]c(=O)ccc2c1)C(=O)Nc1cccc2c1CCCC2 (stereo not given)	-11.7
Cc1cc(C(F)(F)F)nc(CCNS(=O)(=O)NCc2ccccc2)n1	-54.8
SMILES	Tgondii IFNg
Cc1ccc(C)c(NC(=O)C(=O)NCCc2sc(-c3ccc(F)cc3)nc2C)c1	123.3
CC1=C(C(=O)NCCN2CCCCC2C)C2(CCN(S(C)(=O)=O)CC2)OC1=O (stereo not given)	27.3
Cc1ccc(C(=O)NC(=S)NCCCN2CCOCC2)cc1	-1.6
CC1CCN(S(=O)(=O)c2ccc3c(c2)CCC(=O)N3CC(=O)N(C(C)C)C2CCCCC2)CC1	5.4
c1ccc(-n2nnnc2CSc2nc3ccccc3[nH]2)cc1	-0.7
CS(=O)(=O)c1ccc(C(O)[C@H](CF)NC(=O)C(Cl)Cl)cc1 (stereo not given in full)	-77.6*!
C[C@H](CO)N1C[C@H](C)[C@@H](CN(C)C(=O)c2cc(-c3ccccc3)on2)OCc2cnnn2CCCC1=O	65.6
O=C(c1cnc(Nc2ccccc2)nc1)N1CCC2(CCCO2)CC1	-3.5
Cc1ncccc1Oc1ncnc(N2CC[C@@H](N3CCOCC3)[C@H](O)C2)c1C	0.2
C=CC(=O)Nc1cc2c(Nc3ccc(F)c(Cl)c3)ncnc2cc1OCCCN1CCOCC1	-4.2
CCN(CC)c1ccc(NC(=S)NC(=O)c2ccc(OC)cc2)cc1	-9.7
O=S(=O)(NCCc1csc(-c2cccc(F)c2)n1)c1ccc(Br)cc1	-8.8
COc1ccc(-c2nc3c(s2)CN(C(=O)Nc2ccccc2OC)CC3)cc1	6.9
C=CCn1c(=S)sc2c(C(C#N)C#N)ncnc21	-102.1*
Nc1c(NCc2ccccc2)c(=O)c1=O	28.4
Cc1noc(C2CCCCN2C(=O)c2cnn(Cc3ccccc3)c2)n1 (stereo not given)	-3.7
COc1ccc(O)c(C2=Nc3ccccc3N=C(c3ccccc3)C2)c1	166.9
CCOc1ccccc1-c1noc(-c2c(O)c3ccc(F)cc3n(CC)c2=O)n1	25.9
O=C(Cn1ncc2c(N3CCCCCC3)ncnc21)NCc1cc(F)cc(F)c1	57.9
CCN(CC)C(=O)c1cc(C)nc2c1c(=O)n(Cc1nc(-c3ccccc3Cl)oc1C)c(=O)n2C	-21.9
C=CCNc1ccccc1C(=O)N(C)CC1CC(=O)N(C(C)(C)C)C1 (stereo not given)	-46.1
O=C1C(=O)N2C(=C1C(=O)N1CCOCC1)c1ccccc1CC21CCCCC1	-96.3*
CSc1ccc(CNC(=O)c2c(C)noc2C)s1	-33.3
Cc1nc(-n2cnnc2)ccc1-c1ccc(C(N)=O)cc1	-0.5
Cc1nc(-c2ccccc2)c(C(=O)N2CCCC3(CC2)CNC(=O)O3)s1 (stereo not given)	-5.7
CCc1cc(=O)[nH]c(NC2CCN(C(=O)N3c4ccccc4Sc4ccccc43)CC2)n1	-117.3*
COC(=O)c1c(NCC(C)O)c2cc(F)ccc2[nH]c1=O (stereo not given)	19.5
CO[C@@H]1CN(C)C(=O)c2cc(NC(=O)Nc3c(C)noc3C)ccc2OC[C@H](C)NC[C@H]1C	206.6

From PubChem BioAssay
